Experimental data reported in PubChem BioAssay (NCI).
Several values for one entry are separate records, joined by “and”; a condition that tells them apart may be missing. Equal entries are not always repeated. This is part of a sample that, as a whole, favours compounds with a hit. Of some 83,000 tested, about 20% had one in any assay.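 Activity criterion: percent growth below 10, measured after cells in 96-well plates were exposed to a single compound concentration for 48 hours.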 Activity calls are given as the source filed them. Where a SMILES comes first, the peptide text is derived from it.

Tested on: UO-31 renal
Experiment: NCI-60 one-dose screen, 48 h (100 = growth as untreated, 0 = no growth, -100 = all killed)
Conditions: 10 µM unless noted

Structure (SMILES) | growth
NC(Cc1c[nH]c2ccccc12)C(=O)O (centres undefined) | 91.9% (inactive) and 72.6% (inactive)
COc1ccc(C(=O)CC(c2ccccc2)C(C#N)c2ccccc2)cc1 (centres undefined) | 69.2% (inactive)
Cc1ccc(=O)[nH]n1 | 90.9% (inactive) and 95.1% (inactive)
O=C(O)/C=C\C(=O)Nc1cccc2ccccc12 | 59.7% (inactive) and 72% (inactive)
NN1CCOC(c2ccccc2)C1 (centres undefined) | 71.4% (inactive)
c1ccc(-c2nc3ccccc3s2)cc1 | 66.9% (inactive)
NC(Cc1ccccc1)C(=O)NC(Cc1ccccc1)C(=O)O (stereo not drawn) (H-Phe-Phe-OH; configuration not given here) | 88.5% (inactive) and 86.9% (inactive)
Oc1ccc(Cc2ccccc2Cl)c(O)c1 | 61.1% (inactive)
CN(C)c1ccc(/C=C\C(=O)c2ccccc2)cc1 | 74.5% (inactive) and 69.4% (inactive) and 63.9% (inactive)
NC1CCC(C(=O)O)CC1 (centres undefined) | 105% (inactive) and 87% (inactive)
C/C(=C\c1ccccc1)c1ccccn1 | 98.9% (inactive)
CCN(CCNS(C)(=O)=O)c1ccc(N)c(C)c1 | 42.2% (inactive)
O=CN1CCCCC1 | 97.2% (inactive)
CCCCOC(=O)/C=C\C(=O)NC(N)=O | 31% (inactive)
CC[C@H](CC[C@@H](C)[C@H]1CC[C@H]2[C@@H]3CC=C4C[C@@H](O)CC[C@]4(C)[C@H]3CC[C@]12C)C(C)C | 92.7% (inactive) and 96.2% (inactive)
N#CC(C#N)N=Nc1ccc(Cl)cc1 | 10.6% (inactive)
O=C1OC(C(O)C(O)CO)C(O)=C1O (centres undefined) | 104% (inactive) and 94.2% (inactive)
CC(C)C(C)(C)c1ccc(O)cc1 | 98.1% (inactive)
OCC1OC(O)C(O)C(O)C1O (centres undefined) | 97.4% (inactive)
CC1CCC2(OC1)OC1CC3C4CC=C5CC(O)CCC5(C)C4CCC3(C)C1C2C (centres undefined) | 86% (inactive)
Nc1ccc2c(O)cc(S(=O)(=O)O)cc2c1 | 69.5% (inactive) and 63.5% (inactive)
CC1CCC2(C(=O)O)CCC3(C)C(=CCC4C5(C)CCC(O)C(C)(C)C5CCC43C)C2C1C (centres undefined) | 5.91% (active) and 55.4% (inactive)
CC1CCC(C(C)C)C(NNC(N)=O)C1 (centres undefined) | 86.6% (inactive)
CC(=O)Nc1ccc(S(N)(=O)=O)cc1 | 95.8% (inactive) and 84.3% (inactive)

Tested on: TK-10 renal
Experiment: as above
Conditions: 10 µM unless noted

Structure (SMILES) | growth
NC(Cc1c[nH]c2ccccc12)C(=O)O (centres undefined) | 103% (inactive) and 98.8% (inactive)
CC(C)NC(=O)N/C=C(\C#N)C(N)=O | 99.7% (inactive)
CC(=O)OCC1OC(OC(C)=O)C(OC(C)=O)C(OC(C)=O)C1OC(C)=O (centres undefined) | 110% (inactive) and 106% (inactive)
Cc1cc(-c2ccc(N=Nc3ccc4c(S(=O)(=O)O)cc(S(=O)(=O)O)c(N)c4c3O)c(C)c2)ccc1N=Nc1ccc2c(S(=O)(=O)O)cc(S(=O)(=O)O)c(N)c2c1O | 112% (inactive)
COc1ccc(C(=O)CC(c2ccccc2)C(C#N)c2ccccc2)cc1 (centres undefined) | 88% (inactive)
Cc1ccc(=O)[nH]n1 | 110% (inactive) and 101% (inactive)
O=C1C=C(Nc2ccccc2)c2ccccc2C1=O | 149% (inactive) and 136% (inactive)
CN1CNC(=O)NC1 | 112% (inactive) and 115% (inactive)
COc1cc(C(O)C2C(=O)OCC2C2(c3ccc4c(c3)OCO4)SCCCS2)cc(OC)c1OC (centres undefined) | 98.2% (inactive)
O=C(O)/C=C\C(=O)Nc1cccc2ccccc12 | 107% (inactive) and 121% (inactive)
NN1CCOC(c2ccccc2)C1 (centres undefined) | 122% (inactive)
NC(Cc1ccccc1)C(=O)NC(Cc1ccccc1)C(=O)O (stereo not drawn) (H-Phe-Phe-OH; configuration not given here) | 105% (inactive)
Oc1ccc(Cc2ccccc2Cl)c(O)c1 | 103% (inactive)
CN(C)c1ccc(/C=C\C(=O)c2ccccc2)cc1 | 76.6% (inactive) and 79% (inactive) and 70.5% (inactive)
c1ccc2c(c1)OC1OC2Oc2ccccc21 | 97.6% (inactive)
NC1CCC(C(=O)O)CC1 (centres undefined) | 97.7% (inactive) and 102% (inactive)
CC1(C)COC(=S)N1 | 101% (inactive)
C/C(=C\c1ccccc1)c1ccccn1 | 162% (inactive)

Structure (SMILES) | growth
CCN(CCNS(C)(=O)=O)c1ccc(N)c(C)c1 | 55.8% (inactive) and 17.7% (inactive)
O=CN1CCCCC1 | 125% (inactive)
CCCCOC(=O)/C=C\C(=O)NC(N)=O | 119% (inactive)
CC[C@H](CC[C@@H](C)[C@H]1CC[C@H]2[C@@H]3CC=C4C[C@@H](O)CC[C@]4(C)[C@H]3CC[C@]12C)C(C)C | 91.7% (inactive) and 107% (inactive)
N#CC(C#N)N=Nc1ccc(Cl)cc1 | 42.9% (inactive)
O=C1OC(C(O)C(O)CO)C(O)=C1O (centres undefined) | 124% (inactive) and 100% (inactive)
CCCCCCCCCCCCCCCCC(C(=O)O)C(O)(CC(=O)O)C(=O)O (centres undefined) | 94.1% (inactive) and 34% (inactive)
CC(C)C(C)(C)c1ccc(O)cc1 | 107% (inactive)
OCC1OC(O)C(O)C(O)C1O (centres undefined) | 100% (inactive)
CC1CCC2(OC1)OC1CC3C4CC=C5CC(O)CCC5(C)C4CCC3(C)C1C2C (centres undefined) | 101% (inactive)
O=C(/C=C/c1ccccc1)c1ccccc1 | 114% (inactive)
O=c1[nH]cnc2c1ncn2C1OC(CO)C(O)C1O (centres undefined) | 113% (inactive) and 114% (inactive) and 106% (inactive)
Nc1ccc2c(O)cc(S(=O)(=O)O)cc2c1 | 94.4% (inactive) and 143% (inactive)
CC1CCC(C(C)C)C(NNC(N)=O)C1 (centres undefined) | 105% (inactive)
CC(=O)Nc1ccc(S(N)(=O)=O)cc1 | 101% (inactive)
Cc1cc2ccccc2cn1 | 103% (inactive) and 93.4% (inactive)
C#CCOC(=O)Nc1ccccc1 | 103% (inactive)
